RORg inh: blocks mouse ROR gamma transcriptional activity. P51450. Drosophila S2 Gal4-RORgamma UAS-luciferase reporter, 20 h. Potency, µM (doses to about 53.6 µM), inactives show top-dose activity change, negative = inhibition, actives largely listed as inhibitors. 5.4% of 310,000 active; note: potency is the fitted concentration of half-maximal effect; % is set by controls: 0 for no effect and ±100 for the full control effect; nearly all actives have a fitted effect of over 60% in size
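Drosophila S2 cells stably expressing Gal4-DBD/mouse RORγ fusion under metallothionein promoter plus UAS-luciferase; compound 1 h, then 700 uM CuSO4 induction for 20 h at ambient temperature; inhibition read as reduced luminescence.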
uPA surface inh: blocks generation of uPA at the cell surface | 0.31% of 330,000 active | Potency, µM (doses to about 38.3 µM), inactives show at the top dose activity change, negative = inhibition, usual class: inhibitors | cell surface uPA generation assay, qHTS; active = well fitted inhibition curve with a large enough effect; inconclusive = small, poorly fitted or top-dose-only effect; inactive = no such curve, though single readings can be large or run the other way; tested in mouse RAW 264.7 cells; note: potency is the fitted concentration of half-maximal effect; % is set by controls: 0 for no effect and ±100 for the full control effect; nearly all actives have a fitted effect of over 55% in size
Gal4-VP16 FLuc: Gal4-VP16 reporter inhibition counter-screen; AID 2546; 3.5% of 310,000 active; Potency, µM (doses to about 53.6 µM), inactives show top-dose activity, negative = inhibition, most hits filed as inhibitors; Drosophila S2 Gal4-VP16 UAS-luciferase, luminescence, 20 h;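 note: Gal4-VP16 expression switched on by copper sulfate through the metallothionein promoter; potency is the fitted concentration of half-maximal effect; % is set by controls: 0 for no effect and ±100 for the full control effect; nearly all actives have a fitted effect of over 50% in size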
TRPV1 PAM: human TRPV1 potentiation. TRPV1-expressing cells, Fluo-8 calcium influx, capsaicin EC20 potentiation. 0.02% of 320,000 active. potentiation, % at 8.33 µM; in the data active = potentiation above about 80%; inconclusive = between about 30% and that limit; note: 0% is about no effect
Target sequence (Q8NER1 whole entry, looked up): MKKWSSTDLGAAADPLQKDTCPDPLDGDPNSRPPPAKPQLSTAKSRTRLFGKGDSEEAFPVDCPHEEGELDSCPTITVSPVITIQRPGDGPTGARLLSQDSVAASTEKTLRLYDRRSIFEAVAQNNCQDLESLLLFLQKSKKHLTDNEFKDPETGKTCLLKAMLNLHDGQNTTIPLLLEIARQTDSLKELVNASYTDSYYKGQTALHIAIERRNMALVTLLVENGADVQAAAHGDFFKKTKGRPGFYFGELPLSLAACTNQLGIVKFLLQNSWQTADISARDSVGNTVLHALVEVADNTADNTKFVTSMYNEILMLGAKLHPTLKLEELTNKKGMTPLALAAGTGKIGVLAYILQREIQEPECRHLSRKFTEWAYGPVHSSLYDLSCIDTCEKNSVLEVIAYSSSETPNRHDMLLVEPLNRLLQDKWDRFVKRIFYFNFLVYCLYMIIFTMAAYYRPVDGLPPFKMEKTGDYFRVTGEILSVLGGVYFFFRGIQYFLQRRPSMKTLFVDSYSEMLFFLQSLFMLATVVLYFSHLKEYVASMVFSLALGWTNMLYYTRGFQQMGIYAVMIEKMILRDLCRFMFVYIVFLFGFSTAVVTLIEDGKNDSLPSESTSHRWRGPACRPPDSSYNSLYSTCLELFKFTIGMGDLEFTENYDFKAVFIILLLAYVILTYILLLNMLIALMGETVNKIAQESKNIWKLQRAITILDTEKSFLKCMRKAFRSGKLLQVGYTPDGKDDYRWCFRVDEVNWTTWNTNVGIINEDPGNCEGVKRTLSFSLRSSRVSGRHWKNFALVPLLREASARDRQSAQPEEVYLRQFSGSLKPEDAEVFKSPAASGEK
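TRPV1-expressing cells were cultured overnight at 35.5C and loaded with Fluo-8 calcium dye for 40 to 90 min at room temperature. After a 10 s baseline, compound was added and calcium influx was read kinetically for 3 min (ex 480/em 520 nm).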
TRPV1 agonist: agonists of human vanilloid receptor 1 (TRPV1); TRPV1-expressing cells, Fluo-8 calcium influx, agonist mode; activation, % at 8.33 µM; 0.19% of 320,000 active; AID 540275; in the data active = activation above about 80%; inconclusive = between about 30% and that limit; note: 0% is about no effect
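Cells expressing TRPV1 were dye-loaded with Fluo-8 and read kinetically: 10 s baseline, 3 min after compound (agonist portion), then 2 min after EC20 capsaicin (allosteric enhancer portion). Calcium-bound dye fluorescence at 480/520 nm.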
Numbers without * were called inactive; ? = inconclusive; . = no result shown; [ ] = dose if it differs, or a comment. Hits are enriched below; roughly 5.8% of the tested compounds scored in any of these assays. Unless noted, calls come from the whole dose curve; as a rule, active = well fitted curve in the direction sought with a large enough effect; inconclusive = small, poorly fitted or top-dose-only effect, or another doubt; inactive = no such curve, though single readings can be large; an effect the other way counts as inactive or inconclusive.

SMILES	RORg inh	uPA surface inh	Gal4-VP16 FLuc	TRPV1 PAM	TRPV1 agonist
O=c1cc(-c2ccccc2)nc2cc(-c3ccc(F)cc3)[nH]n12	.	-5%	.	.	.
COc1ccc(-c2nc(NC3=NCCCCC3)sc2C)cc1	10µM*	-5%	4%	3	?
CC(=O)Nc1ccc(S(=O)(=O)NCc2nc(-c3ccccc3Cl)no2)cc1	44%	0%	-11%	2	-3
O=C(N/N=C/c1ccc(N2CCOCC2)o1)c1ccccc1[N+](=O)[O-]	13µM*	3%	?	2	-1
COc1cc2ccccc2cc1C(=O)Nc1ccc(Cc2ccncc2)cc1	26%	-15%	2%	11	-1
CN1C(=O)CC2(C=CC(=O)C=C2OC(=O)c2ccccc2)c2ccccc21 (stereo unspecified)	5%	.	-13%	.	.
Cc1cc(C(=O)N/N=C/c2cccc([N+](=O)[O-])c2)c(C)n1-c1ccccc1	42%	-11%	-8%	6	89*
CCOC(=O)C(Cc1ccc(O)cc1)NC(=O)CNC(=O)C1CCCN1C(=O)OC(C)(C)C (stereo unspecified)	2%	2%	-6%	2	-4
CCOC(=O)c1nnc(-c2ccccc2)nc1Sc1ccccc1Cl	-12%	-17%	?	-3	16
Cc1cc2ccccc2n2c(SCC(=O)N3CCc4ccccc4C3)nnc12	?	-7%	18µM*	-3	17
Cc1cc(C)nc(SCCC(=O)Nc2ccccc2Cl)n1	-29%	2%	10%	8	2
NNC(=S)NCc1ccc2c(c1)OCO2	7.9µM*	5%	8.9µM*	4	-1
Cc1cc(S(=O)(=O)Nc2nc(CN3CCOCC3)nc3sc4c(c23)CCC4)cc(C)c1C	.	1%	.	10	-1
C/C(=N/O)c1c(O)c(C)c(-c2ccccc2)n(-c2ccccc2)c1=O	5.6µM*	1%	5.6µM*	-6	-4
O=[N+]([O-])c1cccc2c(N3CCCC3)ccnc12	-42%	-18%	?	12	-4
Cc1cccc(NC(=S)NC(C)CCc2ccccc2)c1 (stereo unspecified)	7.1µM*	-9%	3.2µM*	13	?
O=C(NCCOc1ccc(F)cc1)C1CCC(=O)N(CC2CCCCC2)C1 (stereo unspecified)	-18%	8%	1%	-13	17
O=C(NC(=S)Nc1cnc2ccccc2c1)c1ccccc1	5.6µM*	-13%	?	3	11
COc1cc(/C=N/N2CCCCC2)cc(OC)c1O	-3%	2%	-1%	10	0
O=C(CNS(=O)(=O)c1cccc(Cl)c1)Nc1ccc(-c2nc3ccccc3s2)cc1	-35%	5%	2µM*	23	-3
COc1ccc(C(=O)N/N=C/c2ccc(OC)c(COc3ccc(F)cc3F)c2)cc1	13µM*	1%	?	4	-1
COc1ccccc1C(=O)Nc1cccc2c1CCCC2	2%	6%	4%	-8	6
O=C(Nc1nc2ccccc2[nH]1)c1cc2ccccc2o1	2.5µM*	-16%	7.9µM*	-6	14
O=C(COc1ccccc1Br)Nc1ccc2c(c1)OCCCO2	18µM*	1%	-11%	-15	?
Cc1cccc(NC(=S)N2CCN(S(=O)(=O)c3ccc(F)cc3)CC2)c1	13µM*	0%	-16%	-9	?
SMILES	RORg inh	uPA surface inh	Gal4-VP16 FLuc	TRPV1 PAM	TRPV1 agonist
CCOC(=O)c1cc2c(nc1NC(=S)NCc1ccccc1)CCCC2	6.3µM*	2%	3.5µM*	-8	11
Cc1ccc(C)c2nc3sc(C(=O)N4CCOCC4)c(N)c3cc12	31%	-17%	-12%	-7	6
C/C(=N\NC(=O)c1ccccc1O)c1ccc(Br)s1	2µM*	-7%	2µM*	5	-3
COC(=O)CSc1nnc(-c2sc3ccccc3c2Cl)o1	?	-6%	20µM*	-8	4
CCOC(=O)Cc1csc(NC(=O)Cc2ccc(Cl)cc2)n1	44%	-2%	-12%	3	7
CCOc1cccc(C(=O)Nc2ccc(NC(=O)c3cc4ccccc4o3)c(OC)c2)c1	?	2%	?	-16	4
COc1ccc(CCNC(=O)c2oc3ccccc3c2C)cc1	.	-6%	.	6	24
O=C1CS/C(=N/N=C/c2ccccc2OS(=O)(=O)c2ccccc2)N1	?	3%	13µM*	-7	-4
COc1cc(OC)c(OC)cc1/C=C(\C#N)C(=O)NCc1cccs1	-4%	4%	4%	-4	6

Source: PubChem
